# Screens (PubChem)
# Only some compounds are listed: those with a hit (about 10% of all), similar ones and a draw of the others.
# ALDH1A1 block – ALDH1A1 (human) enzyme inhibition; P00352; Purified ALDH1A1, NADH fluorescence, propionaldehyde substrate; Potency, µM (titrated, usually from 75.3 µM), inactives show top-dose activity, negative = inhibition, most hits filed as inhibitors; 220,000 tested, 7.3% active; AID 1030;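 note: potency is the fitted concentration of half-maximal effect; plate controls were no enzyme wells and a reference inhibitor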
# HPGD inh – blocks human HPGD enzyme activity; AID 894; purified HPGD, NADH fluorescence kinetic, PGE2 substrate; 150,000 tested, 4.3% active; P15428; Potency, µM, inactives show at the top dose activity change, negative = inhibition, hits mostly inhibitors; note: potency is the fitted concentration of half-maximal effect
# Target sequence (P15428 whole entry, looked up): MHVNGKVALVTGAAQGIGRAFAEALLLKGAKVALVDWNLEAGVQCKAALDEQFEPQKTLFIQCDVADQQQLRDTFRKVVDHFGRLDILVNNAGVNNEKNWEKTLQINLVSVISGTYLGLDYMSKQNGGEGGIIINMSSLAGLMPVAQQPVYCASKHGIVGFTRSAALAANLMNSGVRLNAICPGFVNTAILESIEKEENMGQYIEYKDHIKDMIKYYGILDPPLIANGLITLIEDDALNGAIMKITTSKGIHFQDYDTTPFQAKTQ
#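 NADH formation kinetics: reaction with 30 uM PGE2 and 1 mM NAD+ (final), 20 nM enzyme, Tris-HCl pH 8 with Tween 20, after 15 min compound preincubation at room temperature. Fluorescence change, last versus first of five reads.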
# LMNA splice mod – changes lamin A minigene splicing in HeLa cells. HeLa LMNA splicing GFP/RFP minigene ratio, 48 h. Potency, µM (highest dose often 46.1 µM), for the others: at the highest dose ratio change, negative = inhibition, most hits filed as inhibitors. 200,000 tested, 0.01% active; active = well fitted inhibition curve with a large enough effect in the signal ratio, with a control signal flat, not every such curve was filed as active; inconclusive = small, poorly fitted or top-dose-only effect, or effect the other way, or a change in a side signal; the % refers to the signal ratio; note: potency is the fitted concentration of half-maximal effect
#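 S3 HeLa cells stably expressing lamin A-EGFP splicing minigene plus DsRed2, 600 cells/well, 48 h compound exposure at 37C. Laser-scanning cytometry; analysed as GFP (500-530 nm)/RFP (575-640 nm) total intensity ratio; 0.5% DMSO vehicle.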
# PNC inhibitor – blocks assembly of the perinucleolar compartment. PC3M PTB-GFP, PNC prevalence imaging, 16 h; active compounds read low. activity change (PNC), negative = inhibition, % at 10 µM. 140,000 tested, 3.1% active. AID 2417;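 active = readout at or below -70, meaning at least 70% loss of cells showing the perinucleolar compartment, a nuclear body marking cancer cells; inconclusive = readout between -30 and a set limit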;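 note: plate controls were DMSO wells for no effect and camptothecin positive control wells for full effect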
#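 Read-out is percentage of cells bearing a perinucleolar compartment, from automated 20x imaging of fixed, Hoechst-stained PC3M PTB-GFP cells. Cells were seeded 4 h, then exposed 16 h to compound (23 nl of library stock) in duplicate plates.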
# KinaseGlo FLuc – blocks Kinase-Glo luciferase, a counter-screen artifact; Q27757; Kinase-Glo luciferase, ATP luminescence, 8 min; Potency, µM (doses to about 38.3 µM), for the others: top-dose activity change, negative = inhibition, most hits filed as inhibitors; 200,000 tested, 0.28% active; AID 1379; active = well fitted inhibition curve with a large enough effect; inconclusive = small, poorly fitted or top-dose-only effect; note: potency is the fitted concentration of half-maximal effect; nearly all actives have a fitted effect of over 60% in size
#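 Inhibition of Kinase-Glo luciferase light generation was assessed at 10 uM ATP in pH 7.2 imidazole buffer, with luminescence measured after eight minutes at ambient temperature.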
# * = called active by the depositor; u = inconclusive; x = no result given; [ ] = dose if it differs, or a comment. Unless noted, calls come from the whole dose curve; as a rule, active = well fitted inhibition curve with a large enough effect (not every such curve was filed as active); inconclusive = small, poorly fitted or top-dose-only effect, or another doubt; inactive = no such curve, though single readings can be large or run the other way. Unless noted, % is set by controls: 0 for no effect and ±100 for the full control effect.
SMILES,ALDH1A1 block,HPGD inh,LMNA splice mod,PNC inhibitor,KinaseGlo FLuc
CCNc1nc(N)nc(Oc2ccc(OCc3ccccc3)nn2)n1,-5%,-21%,9%,29,2%
Cc1ccc(C(=O)N2CCN(Cc3cc(=O)n4nc(-c5ccccc5)sc4n3)CC2)cc1,x,x,1%[46 µM],x,x
C=C(C(=O)O)[C@@H]1CC[C@@]2(C)CCC[C@](C)(O)[C@@H]2C1,5%,-3%,x,x,0%
CCOC(=O)c1c(C)[nH]c(C)c1C(=O)CSc1nc2ccccc2c(=O)n1-c1ccccc1C,20µM*,-8%,-7%,-12,-2%
O=C(Nc1ccc(NC(=O)c2ccco2)cc1)c1cnccn1,25µM*,-21%,9%,33,-22%
O=C(c1ccco1)N1CCN(S(=O)(=O)c2ccc(Br)s2)CC1,8.9µM*,u,-11%,-6,-1%
N#CCCS(=O)(=O)c1ccccc1,-6%,-4%,x,x,-3%
Cn1c(NNC(=O)C2CCCCC2)cc(=O)n(C)c1=O,3%,x,7%[46 µM],x,-1%
CN(C)CCNc1oc(-c2ccc(COc3ccc(Cl)cc3)o2)nc1C#N,x,x,-12%[46 µM],x,x
Cc1nc2cc(NC(=O)N3CCCCC3)ccc2n1C,-12%,-22%,-3%,-119*,1%
CC(C)Cn1c(Cc2ccccc2)n[nH]c1=S,16µM*,-24%,5%,0,0%
CCOc1ccc(N(CC(=O)Nc2ccc(OC)cc2)S(C)(=O)=O)cc1,18µM*,-10%,0%,-10,-4%
O=C(CSc1ccc2nnc(-c3ccc(F)cc3)n2n1)N1CCCc2ccccc21,14µM*,-3%,u,u,-1%
O=C(O)c1ccc(Cl)c(S(=O)(=O)Nc2ccccc2)c1,8%,-2%,x,x,-2%
c1ccc(-n2ncc3c(NCc4cccs4)ncnc32)cc1,u,5µM*,-7%,8,0%
O=C(CSc1nnc(-c2cccnc2)o1)c1cc2ccccc2oc1=O,u,-16%,3%,-99*,-4%
O=C(COc1ccc(-c2nnco2)cc1)N1CCN(S(=O)(=O)c2ccccc2)CC1,6%,-3%,10%,-81*,-2%
O=C(CSc1nnnn1-c1ccccc1)c1ccco1,u,x,4%[46 µM],x,1%
COc1ccc(Br)cc1/C=c1\sc2nc(-c3ccco3)nn2c1=O,28µM*,14µM*,7%,-25,1%
Cn1c(=O)c(-c2cccc(Cl)c2)nc2cncnc21,-13%,-22%,x,x,-3%
O=C(CN1CC(=O)Oc2ccccc21)OCC(=O)c1ccc(F)cc1,20µM*,x,u,x,-1%
CCCC(=O)Nc1sc(C)c(-c2ccc(OC)cc2)c1C#N,3%,-9%,-2%,35,0%
CCCN1C(=O)/C(=C/c2ccco2)SC1=Nc1ccc(OC)cc1,13µM*,-6%,8%,28,6%
CCCCNC(=O)C(c1ccc(OCC(=O)OC)c(C(=O)OC)c1)N(CCc1ccccn1)C(=O)CCCCCN1C(=O)NC(c2ccc(-c3ccccc3)cc2)C(C(=O)OCc2ccccc2)=C1C (stereo not drawn),2%,-5%,x,x,-3%
O=C(NCCc1ccncc1)Nc1ccccc1,14%,-15%,-6%,-100*,1%
SMILES,ALDH1A1 block,HPGD inh,LMNA splice mod,PNC inhibitor,KinaseGlo FLuc
Cc1cc2c(cc1NS(=O)(=O)c1ccc(NC(=O)CC(C)C)cc1)n(C)c(=O)c(=O)n2C,x,x,-4%[46 µM],x,x
CCCCCC(=O)/C=C/[C@H]1[C@H](O)CC(=O)[C@@H]1C/C=C\CCCC(=O)O,-1%,-9%,x,x,1%
CC(C)OCCCNS(=O)(=O)c1ccc2c(c1)OCCO2,u,-2%,3%,16,1%
CC(=O)c1sc(NC(=O)COc2c(C)cc(Cl)cc2C)nc1C,4%,x,x,x,-2%
Fc1ccc(-c2nnc3n2CCCCC3)cc1,-3%,x,12%[46 µM],x,-3%
O=C1[C@H]2[C@H]3[C@H](O)[C@H](O)C/C(=N/OC[C@@H](O)COCc4ccco4)[C@@H]3CC[C@@H]2C(=O)N1C[C@@H]1CCCO1,2%[13.5 µM],x,x,x,x
Cc1nn(CCc2n[nH]c(=S)n2C2CCCCC2)c(C)c1Br,20µM*,25µM*,8%,-24,-2%
O=C1C2C3C=CC(C3=C3CCCCC3)C2C(=O)N1c1ccccc1 (stereo not drawn),10µM*,-2%,3%,20,-1%
CC(C)(C)NC(=O)C(c1ccsc1)N(CCc1ccccc1)C(=O)Cn1nnc2ccccc21 (stereo not drawn),u,-4%,-9%[0.0737 µM],-89*,2%
O=C(O)CSCc1c(F)cccc1Cl,5%,-15%,-8%,-14,-4%
